Results on 26 molecules are retold here after PubChem BioAssay (NCATS).

Each structure is given as a SMILES string. Values without a mark were called inactive. Records with an inconclusive call do not appear. The source made the active and inactive calls. The call rests on the fitted dose curve; in most records, active means well fitted curve in the direction sought with a large enough effect; inconclusive means small, poorly fitted or top-dose-only effect, or another doubt; inactive means no such curve, though single readings can be large; an effect the other way counts as inactive or inconclusive.

The target in test [1] is Glutathione peroxidase 1 (Homo sapiens) (UniProt P07203). Briefly: Primary qHTS Assay for Inhibitors of Recombinant Selenoprotein Glutathione Peroxidase 1 (GPX1) (AID 1845191). Further: nearly all actives have a fitted effect of over 65% in size. On activity, negative = inhibition: on the % scale 0 is the no-effect control and ±100 the full control effect. The method in brief: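 10 nM GPX1 + cpd, 30 min RT; start w/ 1 mM GSH, 0.5 mM cumene hydroperoxide, 0.5 mM NADPH, 100 nM GR, 0.01% BSA; buffer 50 mM Tris-HCl pH 7.5, 2 mM EDTA, 150 mM NaCl; Fl 340/450, 0 & 15 min.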
In general terms: Quantitative high-throughput screening tests each substance at several concentrations.

Test [2] addresses Phospholipid hydroperoxide glutathione peroxidase GPX4 (Homo sapiens) (UniProt P36969). Briefly: Primary qHTS Assay for Inhibitors of Recombinant Selenoprotein Glutathione Peroxidase 4 (GPX4) (AID 1845192). Further: nearly all actives have a fitted effect of over 65% in size. The gist of the method:
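NADPH consumption, followed by fluorescence at 340/450 nm between 0 and 15 min, reports GPX4 activity via coupled glutathione reductase (100 nM). Enzyme 200 nM was pre-exposed to compound 30 min; 0.5 mM cumene hydroperoxide and 1 mM GSH served as substrates.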

Test [3] addresses Luciferin 4-monooxygenase (Photinus pyralis) (UniProt P08659). Briefly: Primary firefly luciferase (FLuc) qHTS assay for identification of artifact compounds. (AID 1845220). Further: nearly all actives have a fitted effect of over 60% in size. The method in brief: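 Compounds sat 15 min at room temperature with 10 uM luciferin and 10 uM ATP (pH 7.6 Tris acetate). Firefly luciferase (10 nM final) was then added, and luminescence was read 5 min later. Data normalized to no-enzyme and DMSO controls were Hill-fitted.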

Test [4] concerns Nanoluciferase (engineered Oplophorus gracilirostris luciferase). Briefly: Primary Nanoluciferase (NLuc) qHTS assay for identification of artifact compounds. (AID 1845222). Further: potency means the concentration at half of the fitted maximal effect.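 On activity, negative = inhibition: series mostly up to about 54 µM; 0% = DMSO and -100% = no enzyme.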 The method in brief:
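Luminescence from secreted NLuc (filtered, 1:55-diluted S16 cell medium) read 5 min after Nano-Glo substrate; compounds preincubated 15 min, RT. Hill fits of inhibition normalized to DMSO and no-enzyme.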

The nature of test [5]: Primary redox qHTS assay for identification of artifact compounds. (AID 1845223).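 Further: 0% = DMSO and 100% = reference compound.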 The gist of the method: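 Amplex Red (25 uM) and HRP (250 mU/mL) in HBSS, with compounds for 15 min, then 250 uM DTT for 30 min, room temperature, dark. Fluorescence 525/598 nm read; normalized to DMSO and 10 uM DA3003; Hill fit.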
Test [6] is described as follows: Primary fluorescence-based thiol-reactive (MSTI) qHTS assay for identification of artifact compounds. (AID 1845221). Further: nearly all actives have a fitted effect of over 65% in size. Further: potency means the concentration at half of the fitted maximal effect.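 On activity change, negative = thiol reactive: series mostly up to about 54 µM; thiol-reactive compounds lower the probe fluorescence signal.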 The method in brief: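 MSTI probe at 4 uM final in 2% DMSO/PBS pH 7.4; compounds, 1 h at room temperature in dark. Fluorescence Ex/Em 525/598 nm, normalised to Acetyl-MSTI and MSTI, fitted to 4-parameter Hill.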

Chain of Phospholipid hydroperoxide glutathione peroxidase GPX4 (Homo sapiens) (P36969 whole entry, looked up): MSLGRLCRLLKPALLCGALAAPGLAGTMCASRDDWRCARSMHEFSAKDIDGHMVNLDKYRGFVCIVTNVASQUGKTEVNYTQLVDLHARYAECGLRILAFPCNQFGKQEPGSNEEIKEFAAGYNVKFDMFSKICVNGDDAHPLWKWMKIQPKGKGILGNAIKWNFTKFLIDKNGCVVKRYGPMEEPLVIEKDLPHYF
Chain of Glutathione peroxidase 1 (Homo sapiens) (P07203 whole entry, looked up): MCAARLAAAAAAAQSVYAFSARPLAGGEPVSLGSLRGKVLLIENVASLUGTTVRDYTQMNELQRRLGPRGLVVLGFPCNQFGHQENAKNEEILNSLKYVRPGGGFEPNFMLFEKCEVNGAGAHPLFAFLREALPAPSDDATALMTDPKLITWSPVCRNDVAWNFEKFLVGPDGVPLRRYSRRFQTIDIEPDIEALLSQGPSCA

For the molecule `COC(=O)C1(O)C(OC(C)=O)CCC2C3(CC(c4ccoc4)OC3=O)C(C)=CCC21C(=O)OC` (stereo not given), the Potency entry in test [1], in test [2], in test [3], in test [4] and in test [5] was “inactive” in each case.

Consider `CN(C)c1ccc(C2O[C@@H](c3ccccc3)C[C@H](c3ccccc3)O2)cc1` (stereo not given in full), for which the Potency entry in test [1], in test [2], in test [3], in test [4] and in test [5] was “inactive” in each case.

For the molecule `Cc1nc(-c2cccnc2)sc1C(=O)Nc1ccccc1-c1cn2c(CN3CCOCC3)csc2n1`, the Potency result in test [1], in test [2], in test [3], in test [4] and in test [5] was “inactive” in each case.

For `Oc1ccc(CC2NCCc3cc(O)c(O)cc32)cc1` (stereo not given), the Potency result in test [1], in test [2], in test [3], in test [4] and in test [5] was “inactive” each time.

Consider `O=C(C[C@@H]1C(C(=O)O)=CO[C@@H](O[C@@H]2O[C@H](CO)[C@@H](O)[C@H](O)[C@H]2O)/C1=C\CO)OCCc1ccc(O)cc1`, for which the Potency entry in test [1], in test [2], in test [3], in test [4] and in test [5] was “inactive” each time.

Turning to `COC1OC(=O)C2=C1C1(C)CCCC(C)(C)C1CC2O` (stereo not given), the Potency result in test [1], in test [2], in test [3], in test [4] and in test [5] was “inactive” in each case.

As for `COC(=O)C1=COC(O[C@@H]2O[C@H](CO)[C@@H](O)[C@H](O)[C@H]2O)/C(=C\COC(=O)/C=C/c2ccccc2)C1CC(=O)OCCc1ccc(O)cc1` (stereo not given in full), the Potency result in test [1], in test [2], in test [3], in test [4] and in test [5] was “inactive” each time.

With `CC(C)C(O)(CO)CCO[C@@H]1O[C@H](CO[C@H]2OC[C@](O)(CO)[C@H]2O)[C@@H](O)[C@H](O)[C@H]1O` (stereo not given in full), the Potency result in test [1], in test [2], in test [6], in test [4] and in test [5] was “inactive” throughout.

For `COc1cc(O)c2c(c1Cl)CC(C)OC2=O` (stereo not given), the Potency result in test [1], in test [2], in test [6], in test [4] and in test [5] was “inactive” throughout.

On to `O=C(O)C1(c2ccc(-c3ccc(Cl)c(Cl)c3)c(F)c2)CC1`, for which the Potency entry in test [1], in test [2], in test [6] and in test [5] was “inactive” each time. The Potency in test [4] was 16900 nM (active).

Consider `C[C@@H]1O[C@@H](O[C@@H]2\C=C/C=C\C=C/C=C\C[C@H](C)OC(=O)/C=C\[C@H]3O[C@@H]3C[C@H](O)C[C@]3(O)C[C@@H](O)[C@@H](C(=O)O)[C@H](C2)O3)[C@H](O)[C@H](N)[C@@H]1O`, for which the Potency result in test [1], in test [2], in test [6] and in test [4] was “inactive” throughout.

Regarding `CC(C)c1cc2c(c(O)c1O)[C@@]13CCCC(C)(C)C1[C@@H](O)[C@@H]2OC3=O` (stereo not given in full), the Potency result in test [1] and in test [2] was “inactive” throughout. Also, the Potency in test [6] is 927 nM (active).

`C=C(CCO[C@@H]1O[C@H](CO)[C@@H](O)[C@H](O)[C@H]1O)C(=O)O`: the Potency entry in test [1], in test [2], in test [3], in test [4] and in test [5] was “inactive” throughout.

Consider `C/C=C/C=C/C=C/C(=O)O[C@@H]1[C@@H](OC)C2=C(C(=O)N(C(CCC(=O)O)C(=O)O)C2)[C@@]2(C)CCCC(C)(C)[C@H]12` (stereo not given in full), for which the Potency result in test [1], in test [2], in test [6], in test [4] and in test [5] was “inactive” throughout.

In the case of `CC1=COC(OC2OC(CO)C(O)C(O)C2O)C2C(CO)CC(OC(=O)/C=C/c3ccc(O)cc3)C12` (stereo not given), the Potency entry in test [1], in test [2], in test [3], in test [4] and in test [5] was “inactive” in each case.

As for `COC(=O)C1=CO[C@@H](O[C@@H]2O[C@H](CO)[C@@H](O)[C@H](O)[C@H]2O)[C@H]2[C@@H]1[C@H](O)C[C@]2(C)O`, the Potency result in test [1], in test [2], in test [3], in test [4] and in test [5] was “inactive” each time.

Turning to `COC(=O)[C@]1(C)CCC[C@@]2(C)C(=O)CC[C@H]3C(=O)C=C(CC[C@@H]21)C3O` (stereo not given in full), the Potency entry in test [1], in test [2], in test [3], in test [4] and in test [5] was “inactive” in each case.

`C[C@H]1CC[C@H]2[C@@H](C=C[C@@](C)(O)[C@]2(C)C(=O)CCO)C1`: the Potency entry in test [1], in test [2], in test [3], in test [4] and in test [5] was “inactive” in each case.

Take `CC(CCc1ccc(O)cc1)O[C@@H]1O[C@H](CO[C@@H]2OC(CO)[C@H](O)[C@H]2O)[C@@H](O)[C@H](O)[C@H]1O` (stereo not given in full): the Potency result in test [1], in test [2], in test [6], in test [4] and in test [5] was “inactive” each time.

As to `O=C(Nc1ccccc1)Nc1ccc(-c2ccc(C(=O)C3CCCC3C(=O)O)cc2)cc1` (stereo not given), the Potency entry in test [1], in test [2], in test [6], in test [4] and in test [5] was “inactive” each time.

For the molecule `CC(=O)O[C@H]1[C@H](OC(=O)C(C)C)[C@]2(C)OC3(CC[C@]2(C)[C@H]2CCC[C@]4(CO4)[C@]12C)COC(=O)C3` (stereo not given in full), the Potency entry in test [1], in test [2], in test [6], in test [4] and in test [5] was “inactive” each time.

Take `O=C1NC(=O)/C(=C/c2cccc(C(F)(F)F)c2)S1`: the Potency result in test [1], in test [2] and in test [4] was “inactive” in each case. The Potency in test [6] is 1060 nM (active).

Consider `CC1(C)C(=O)CCC2(C)C1C(O)C=C1COC(=O)C12O` (stereo not given), for which the Potency entry in test [1], in test [2], in test [3], in test [4] and in test [5] was “inactive” throughout.

In the case of `Cc1ccc(C)c(NC(=O)CNS(=O)(=O)c2ccc3[nH]c(=O)oc3c2)c1`, the Potency result in test [1], in test [2], in test [3], in test [4] and in test [5] was “inactive” throughout.

Regarding `CC1OC(OC2C(OC(=O)[C@]34CCC(C)(C)C[C@H]3C3=CCC5[C@@]6(C)CC[C@H](OC7OC(C(=O)O)C(O)C(O)C7O)C(C)(C)C6CC[C@@]5(C)[C@]3(C)CC4O)OC(CO)C2O)C(O)C(O)C1OC1OCC(O)C(O)C1O` (stereo not given in full), the Potency result in test [1] and in test [2] was “inactive” in each case. Besides, in test [6], the activity change, negative = thiol reactive was 111% [at 11.5 µM]. Also, the activity, negative = inhibition in test [4] was 0% [at 11.6 µM].

Consider `N#Cc1cccc(-c2nc(-c3cccnc3)no2)c1`, for which the Potency result in test [1], in test [2], in test [6], in test [4] and in test [5] was “inactive” throughout.
